Results taken from ChEMBL document CHEMBL1157539, “Thousands of chemical starting points for antimalarial lead identification” (Nature, 2010).

The molecules below were run on Plasmodium falciparum (assay: GSK_TCMDC: Inhibition of Plasmodium falciparum 3D7 in whole red blood cells, using parasite LDH activity as an index of growth. Test compounds present at 2uM).
Assay type: functional
For `NCC1CCCN1Cc1ccc(-c2ccc(-c3nc4ccccc4[nH]3)s2)cc1.O=C(O)C(F)(F)F` (stereo not drawn), the Inhibition was 98%. `O=C(CN1CCC2(CCC1=O)CC(=O)c1ccccc1O2)NCCN1CCOCC1` (stereo not drawn) was tested, and the Inhibition was 100%. With `O=C1Nc2cccc3c2C1(CCCCN1CCC(c2c[nH]c4cc(C(F)(F)F)ccc24)CC1)CCC3` (stereo not drawn) the Inhibition was 99%.

Each molecule was assayed on Plasmodium falciparum (assay: GSK_TCMDC: Inhibition of Plasmodium falciparum Dd2 in whole red blood cells, using parasite LDH activity as an index of growth. Test compounds present at 2uM).
Assay type: functional
`CN(C)CCNCc1ccc(-c2ccc(-c3nc4ccccc4[nH]3)s2)cc1.O=C(O)C(F)(F)F` gave an Inhibition of 100%. `CC(C)CNCc1cccc(-c2cccc(CN(CCCN3CCN(C)CC3)C(=O)NC3CCCCC3)c2)c1.O=C(O)C(F)(F)F` showed an Inhibition of 84%. `CN1CCC(N2CCN(Cc3ccc(-c4cccc(-c5nc6ccccc6[nH]5)c4)cc3)CC2)CC1.O=C(O)C(F)(F)F` showed an Inhibition of 100%. `COc1ccc(-c2cnn3ccc(Nc4cc(OC)c(OC)c(OC)c4)nc23)cc1OC` was tested, and the Inhibition was 100%. Work on `COC(=O)COc1cc(C(=O)NCCCCN2CCC(c3ccc4c(c3OC)CCCC4)CC2)ccc1-c1ccc(Cl)cc1` yielded an Inhibition of 21%. Work on `Cc1cc(-c2ccc(NC(=O)N3CCc4cc(Br)c(N5CCN(C)CC5)cc43)cc2)cc(C)n1` yielded an Inhibition of 4%. Molecule `Cc1ccc(Nc2nccc(Nc3ccc4c(c3)nc(Nc3cc(C(C)(C)C)on3)n4C)n2)cc1S(C)(=O)=O` has an Inhibition of 99%. Molecule `COc1cccc(-c2cc(C(=O)NC3CCC(N4CCC(c5ccccc5C)CC4)CC3)[nH]n2)c1` (stereo not drawn) has an Inhibition of 58%. Work on `N#Cc1nc2ccc(OCCN(Cc3ccccc3C(F)(F)F)c3ccc(C#N)c(C(F)(F)F)c3)cc2s1` yielded an Inhibition of 47%. `CCOC(=O)NOC(C(=O)O)c1ccccc1` (stereo not drawn) gave an Inhibition of 17%. Work on `CCCO[C@H](C(=O)OC)[C@@H](CC1Cc2ccccc2C1)C(=O)NCCC1=CCCCC1` yielded an Inhibition of 57%. In the case of `COc1ccc2cc(C=NNc3nc4ccccc4[nH]3)c(Cl)nc2c1`, the Inhibition is reported as 90%. Molecule `CCOc1ccccc1CNc1nccc(NCCc2cn(C)c3ccccc23)n1` has an Inhibition of 62%. With `Cc1[nH]c(C)c(-c2ccc(-c3ccc(Cl)cc3)nc2)c(=O)c1Br` the Inhibition was 96%. `COc1ccc(C=Cc2cc(=N)c3ccccc3[nH]2)cc1.I` showed an Inhibition of 16%. Work on `Cc1ccc(-c2cc(C(=O)Nc3ccc(S(=O)(=O)N(C)Cc4ccccc4)cc3)[nH]n2)c(O)c1` yielded an Inhibition of 67%. `O=C(NC1CC1)c1cnc(N2CCC(c3ccccc3)CC2)c(Cl)c1.O=C(O)C(F)(F)F` showed an Inhibition of 95%. For `CC(C)CCN(Cc1cncn1Cc1ccccc1F)C(=O)c1cncc(-c2ccccc2)c1`, the Inhibition was 3%. Work on `Cc1cccc2nc(-c3ccc(-c4ccc(CNCC5CCCO5)cc4)cc3)[nH]c12.O=C(O)C(F)(F)F` (stereo not drawn) yielded an Inhibition of 81%. `O=C(Nc1cccc(CN2CCCN(CCc3ccccc3)CC2)c1)c1cc2ccccc2s1.O=C(O)C(F)(F)F` showed an Inhibition of 39%. With `O=C(NCCN1CCCCC1)c1cccc(Nc2nccc(Nc3ccc(Oc4ccccc4)cc3)n2)c1` the Inhibition was 86%. `C=CCNc1cc(-c2ccccn2)nc(-c2ccccn2)n1` gave an Inhibition of 79%. `CCCCOc1ccc(C(O)C(CN2CCCCC2)c2ccccc2)cc1` (stereo not drawn) gave an Inhibition of 84%. For `CC(C)(C)c1cc(C(=O)N2CCN(c3ncccc3C(F)(F)F)CC2)n(Cc2ccccc2)n1`, the Inhibition was 99%. In the case of `COc1ccc([N+](=O)[O-])cc1N(Cc1ccccc1-c1ccccc1)S(=O)(=O)c1ccc(C(F)(F)F)cc1`, the Inhibition is reported as 66%. With `Cl.N#Cc1ccc2c(c1)CN(CCC1CCC(NC(=O)c3cc4ccccc4cc3N)CC1)CC2` (stereo not drawn) the Inhibition was 52%. Work on `Cl.N#Cc1ccc2c(c1)CCN(CCC1CCC(Nc3ncnc4ccccc34)CC1)C2` (stereo not drawn) yielded an Inhibition of 96%. With `CCC(C)NS(=O)(=O)c1ccc2nc(Nc3ccc(C)cc3)n(C3CCCCC3)c2c1` (stereo not drawn) the Inhibition was 97%. Work on `O=C(O)C(F)(F)F.c1cc(CN2CCN(CCN3CCOCC3)CC2)cc(-c2cccc(-c3nc4ccccc4[nH]3)c2)c1` yielded an Inhibition of 100%. `COc1ccc(-c2cccc(NC(=O)c3ccc(Cl)cc3)c2)cc1CN1CCC(O)CC1.O=C(O)C(F)(F)F` was tested, and the Inhibition was 43%. Work on `CCOC(=O)C1=C(C)NC2=C(C(=O)CC(C)(C)C2)C1c1ccc(Cl)cc1` (stereo not drawn) yielded an Inhibition of 84%. For `OC(CNCc1ccccc1)c1cc(OCc2ccccc2)cc(OCc2ccccc2)c1` (stereo not drawn), the Inhibition was 76%. With `O=C(C=Cc1ccc(-c2nc3ccccc3[nH]2)cc1)NC1CCN(Cc2ccccc2)CC1` the Inhibition was 88%. `Cc1ccnc2nc(C(=O)Nc3cc(C(F)(F)F)ccc3N3CCCCC3)nn12` showed an Inhibition of 94%. In the case of `COc1ccc(NC(=O)[C@H](Cc2ccccc2)Nc2cc(C)nc(NCCc3cccs3)n2)cc1.O=C(O)C(F)(F)F`, the Inhibition is reported as 83%. `O=C(NCCCCN1CCC(c2ccc3c(c2O)CCCC3)CC1)c1ccc(-c2ccc(Cl)cc2)cc1` gave an Inhibition of 72%. Molecule `Cc1nn(C)c(C)c1CN(Cc1nc(-c2cccc(Oc3ccccc3)c2)oc1C)C1CC1` has an Inhibition of 98%. With `NCC1CCCN1Cc1ccc(-c2ccc(-c3nc4ccccc4[nH]3)s2)cc1.O=C(O)C(F)(F)F` (stereo not drawn) the Inhibition was 97%. `O=C(CN1CCC2(CCC1=O)CC(=O)c1ccccc1O2)NCCN1CCOCC1` (stereo not drawn) showed an Inhibition of 0%. In the case of `O=C1Nc2cccc3c2C1(CCCCN1CCC(c2c[nH]c4cc(C(F)(F)F)ccc24)CC1)CCC3` (stereo not drawn), the Inhibition is reported as 79%.
